Holding throughout (test): DAPPL (digital affinity profiling via proximity ligation, sequencing); 10 mM Tris-HCl pH 7.5, 50 mM NaCl, 1 mM DTT, 4% glycerol, room temperature, 30 min; GST-TFs on glutathione beads, 16-mer random dsDNA library, 0.1% formaldehyde crosslink after washing; high values mean tight binding
In one test the target is T1, FLI1 (Homo sapiens, UniProt Q01543 1-452).
T1 sequence: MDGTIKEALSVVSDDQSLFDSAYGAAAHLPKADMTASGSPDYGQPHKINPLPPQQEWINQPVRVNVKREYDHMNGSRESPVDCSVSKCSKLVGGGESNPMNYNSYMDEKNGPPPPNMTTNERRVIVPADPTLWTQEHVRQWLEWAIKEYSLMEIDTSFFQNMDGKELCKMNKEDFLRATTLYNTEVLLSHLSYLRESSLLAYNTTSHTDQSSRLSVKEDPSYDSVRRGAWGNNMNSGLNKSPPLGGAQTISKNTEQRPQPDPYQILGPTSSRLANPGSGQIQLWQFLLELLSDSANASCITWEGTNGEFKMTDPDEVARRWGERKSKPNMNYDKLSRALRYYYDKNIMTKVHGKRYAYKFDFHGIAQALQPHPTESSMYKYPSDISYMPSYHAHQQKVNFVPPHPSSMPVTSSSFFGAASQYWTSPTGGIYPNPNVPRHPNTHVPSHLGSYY
The note with it: protein: recombinant; tags: N-terminal GST; dsDNA, one strand shown. The procedure, abridged: (§1)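 After expression in yeast as GST fusions, human transcription factors were bound to glutathione beads, DNA-barcoded and mixed with a tag-only sample. The pools were incubated with 200 nmole of a 16-mer random double-stranded DNA library in Tris/NaCl/DTT/glycerol buffer (30 min, room temperature), washed and crosslinked with 0.1% formaldehyde. Proximity ligation with BsaI/T4 ligase ran for 1 h at 37 °C, before PCR amplification and sequencing on an Illumina NextSeq500. Binding signal is a hexamer's read frequency for a factor divided by its frequency for the tag-only sample.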

Another test concerns the target T2, ELK1 (Homo sapiens, UniProt P19419 1-428).
T2 sequence: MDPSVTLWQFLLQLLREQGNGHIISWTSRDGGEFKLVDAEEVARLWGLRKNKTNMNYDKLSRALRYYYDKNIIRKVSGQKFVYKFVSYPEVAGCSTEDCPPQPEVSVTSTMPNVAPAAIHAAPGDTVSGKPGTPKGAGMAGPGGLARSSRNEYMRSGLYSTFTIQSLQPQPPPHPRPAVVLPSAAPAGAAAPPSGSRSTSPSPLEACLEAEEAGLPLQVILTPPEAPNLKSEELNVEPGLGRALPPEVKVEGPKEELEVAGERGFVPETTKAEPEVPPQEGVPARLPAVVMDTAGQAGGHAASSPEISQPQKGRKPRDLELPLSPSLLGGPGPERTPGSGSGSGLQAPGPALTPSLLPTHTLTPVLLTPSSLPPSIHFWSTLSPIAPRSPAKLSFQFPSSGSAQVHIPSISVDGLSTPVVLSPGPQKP
The note with it: protein: recombinant; tags: N-terminal GST; dsDNA, one strand shown. The procedure, abridged: as §1

Another test deals with T3, GABPA (Homo sapiens, UniProt Q06546 1-454).
T3 sequence: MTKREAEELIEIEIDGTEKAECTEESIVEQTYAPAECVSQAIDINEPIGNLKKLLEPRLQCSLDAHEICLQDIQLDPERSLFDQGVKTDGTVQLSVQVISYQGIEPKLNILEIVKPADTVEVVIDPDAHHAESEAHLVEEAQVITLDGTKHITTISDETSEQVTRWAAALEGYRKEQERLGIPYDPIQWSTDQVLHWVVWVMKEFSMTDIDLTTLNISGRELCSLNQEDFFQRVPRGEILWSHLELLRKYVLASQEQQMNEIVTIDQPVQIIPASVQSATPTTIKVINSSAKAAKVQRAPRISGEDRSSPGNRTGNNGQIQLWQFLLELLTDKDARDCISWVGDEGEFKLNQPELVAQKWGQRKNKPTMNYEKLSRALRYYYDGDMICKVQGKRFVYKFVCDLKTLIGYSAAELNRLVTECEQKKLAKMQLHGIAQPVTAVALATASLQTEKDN
The note with it: protein: recombinant; tags: N-terminal GST; dsDNA, one strand shown. The procedure, abridged: as §1

For the next test, the target named is T4, ERG (Homo sapiens, UniProt P11308 1-479).
T4 sequence: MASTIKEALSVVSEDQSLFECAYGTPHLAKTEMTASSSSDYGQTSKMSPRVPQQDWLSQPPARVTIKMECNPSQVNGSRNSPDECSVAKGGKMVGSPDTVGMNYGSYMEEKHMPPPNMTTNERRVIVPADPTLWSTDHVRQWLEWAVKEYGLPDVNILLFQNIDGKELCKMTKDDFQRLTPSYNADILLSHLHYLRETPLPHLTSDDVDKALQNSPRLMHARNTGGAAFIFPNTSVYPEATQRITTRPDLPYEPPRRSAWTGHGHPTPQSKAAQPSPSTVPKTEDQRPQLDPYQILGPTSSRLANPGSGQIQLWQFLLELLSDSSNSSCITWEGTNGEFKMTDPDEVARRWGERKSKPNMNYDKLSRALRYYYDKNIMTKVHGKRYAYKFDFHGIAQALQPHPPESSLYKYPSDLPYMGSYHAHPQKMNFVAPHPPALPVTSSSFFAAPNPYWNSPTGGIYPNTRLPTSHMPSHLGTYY
As to conditions: protein: recombinant; tags: N-terminal GST; dsDNA, one strand shown. The procedure, abridged: as §1

The next test deals with ELF1 (Homo sapiens, UniProt P32519 1-619). As to conditions: protein: recombinant; tags: N-terminal GST; dsDNA, one strand shown. The procedure, abridged: as §1
A further test addresses T5, EHF (Homo sapiens, UniProt Q9NZC4 1-300).
T5 sequence: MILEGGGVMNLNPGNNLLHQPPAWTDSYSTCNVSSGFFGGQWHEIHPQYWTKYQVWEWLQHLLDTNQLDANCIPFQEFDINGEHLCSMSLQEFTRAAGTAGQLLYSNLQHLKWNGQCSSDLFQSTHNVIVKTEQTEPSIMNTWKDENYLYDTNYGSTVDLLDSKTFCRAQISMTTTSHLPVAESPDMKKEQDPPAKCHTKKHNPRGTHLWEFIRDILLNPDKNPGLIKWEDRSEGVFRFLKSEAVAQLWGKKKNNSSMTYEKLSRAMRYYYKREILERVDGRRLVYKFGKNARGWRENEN
The note with it: protein: recombinant; tags: N-terminal GST; dsDNA, one strand shown. The procedure, abridged: as §1

In another test the target is SPI1 (Homo sapiens, UniProt P17947 1-270). The note with it: protein: recombinant; tags: N-terminal GST; dsDNA, one strand shown. The method in brief: as §1
Another test has as its target SPIB (Homo sapiens, UniProt Q01892 1-262). As to conditions: protein: recombinant; tags: N-terminal GST; dsDNA, one strand shown. The method in brief: as §1
A further test has as its target T6, ELK3 (Homo sapiens, UniProt P41970 1-407).
T6 sequence: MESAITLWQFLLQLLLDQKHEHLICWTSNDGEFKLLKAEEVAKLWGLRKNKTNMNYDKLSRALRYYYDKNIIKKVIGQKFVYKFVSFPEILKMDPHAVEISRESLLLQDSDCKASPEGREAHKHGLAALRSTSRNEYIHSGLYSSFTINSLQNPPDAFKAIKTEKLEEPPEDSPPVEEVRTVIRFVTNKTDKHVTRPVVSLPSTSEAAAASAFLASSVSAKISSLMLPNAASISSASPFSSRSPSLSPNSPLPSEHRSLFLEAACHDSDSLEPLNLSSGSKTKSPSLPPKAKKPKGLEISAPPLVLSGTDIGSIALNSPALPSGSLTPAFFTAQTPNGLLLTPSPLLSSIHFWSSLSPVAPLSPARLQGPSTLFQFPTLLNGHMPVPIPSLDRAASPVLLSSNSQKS
As to conditions: protein: recombinant; tags: N-terminal GST; dsDNA, one strand shown. The procedure, abridged:
as §1

In another test the target is T7, FEV (Homo sapiens, UniProt Q99581 1-238).
T7 sequence: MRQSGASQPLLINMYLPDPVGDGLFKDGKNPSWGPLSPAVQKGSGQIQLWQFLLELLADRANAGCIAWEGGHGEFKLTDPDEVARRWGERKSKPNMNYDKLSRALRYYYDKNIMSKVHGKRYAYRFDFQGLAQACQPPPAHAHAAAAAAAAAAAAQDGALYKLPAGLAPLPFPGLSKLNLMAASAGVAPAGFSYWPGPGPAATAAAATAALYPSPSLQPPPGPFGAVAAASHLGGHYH
As to conditions: protein: recombinant; tags: N-terminal GST; dsDNA, one strand shown. The method in brief:
as §1

A further test has as its target ETV5 (Homo sapiens, UniProt P41161 1-510). The note with it: protein: recombinant; tags: N-terminal GST; dsDNA, one strand shown. The method in brief:
as §1

Another test addresses HSF1 (Homo sapiens, UniProt Q00613 1-529). The note with it: protein: recombinant; tags: N-terminal GST; chain copies: 3; dsDNA, one strand shown. The method in brief:
as §1

The next test addresses T8, SPIC (Homo sapiens, UniProt Q8N5J4 1-248).
T8 sequence: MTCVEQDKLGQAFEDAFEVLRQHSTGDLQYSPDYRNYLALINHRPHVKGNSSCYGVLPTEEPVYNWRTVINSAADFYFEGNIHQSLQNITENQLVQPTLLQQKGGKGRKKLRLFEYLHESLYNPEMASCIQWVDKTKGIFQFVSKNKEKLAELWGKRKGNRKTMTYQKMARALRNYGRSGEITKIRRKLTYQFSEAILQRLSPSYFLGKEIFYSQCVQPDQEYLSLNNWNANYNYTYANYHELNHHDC
As to conditions: protein: recombinant; tags: N-terminal GST; dsDNA, one strand shown. The procedure, abridged: as §1

For another test, the target named is ELF4 (Homo sapiens, UniProt Q99607 1-663). As to conditions: protein: recombinant; tags: N-terminal GST; dsDNA, one strand shown. The method in brief:
as §1

For the next test, the target named is T9, ELK4 (Homo sapiens, UniProt P28324-2 1-405).
T9 sequence: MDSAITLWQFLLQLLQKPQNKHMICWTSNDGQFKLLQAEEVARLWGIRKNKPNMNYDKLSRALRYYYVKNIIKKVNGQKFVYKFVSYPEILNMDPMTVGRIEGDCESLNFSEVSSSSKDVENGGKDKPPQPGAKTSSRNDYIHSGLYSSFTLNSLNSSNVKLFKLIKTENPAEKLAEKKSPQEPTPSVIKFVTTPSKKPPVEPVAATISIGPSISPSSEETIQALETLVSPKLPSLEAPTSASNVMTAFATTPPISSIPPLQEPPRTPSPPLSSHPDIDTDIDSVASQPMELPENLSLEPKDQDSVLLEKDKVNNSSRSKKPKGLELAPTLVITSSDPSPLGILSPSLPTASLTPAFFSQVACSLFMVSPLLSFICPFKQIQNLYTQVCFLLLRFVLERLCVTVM
As to conditions: protein: recombinant; tags: N-terminal GST; dsDNA, one strand shown. The procedure, abridged: as §1

The next test concerns the target T10, ETV2 (Homo sapiens, UniProt O00321 1-342).
T10 sequence: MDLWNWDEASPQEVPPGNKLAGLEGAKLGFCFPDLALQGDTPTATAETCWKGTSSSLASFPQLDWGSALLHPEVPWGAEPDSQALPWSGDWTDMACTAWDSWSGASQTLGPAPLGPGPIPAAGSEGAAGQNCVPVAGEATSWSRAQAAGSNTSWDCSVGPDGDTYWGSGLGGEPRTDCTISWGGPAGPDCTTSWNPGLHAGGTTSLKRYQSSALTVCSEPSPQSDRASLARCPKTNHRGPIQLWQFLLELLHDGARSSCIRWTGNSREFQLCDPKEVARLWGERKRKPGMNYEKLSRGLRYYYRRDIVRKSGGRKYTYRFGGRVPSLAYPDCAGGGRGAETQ
The note with it: protein: recombinant; tags: N-terminal GST; dsDNA, one strand shown. The method in brief: as §1

The target in a further test is T11, ELF3 (Homo sapiens, UniProt P78545 1-371).
T11 sequence: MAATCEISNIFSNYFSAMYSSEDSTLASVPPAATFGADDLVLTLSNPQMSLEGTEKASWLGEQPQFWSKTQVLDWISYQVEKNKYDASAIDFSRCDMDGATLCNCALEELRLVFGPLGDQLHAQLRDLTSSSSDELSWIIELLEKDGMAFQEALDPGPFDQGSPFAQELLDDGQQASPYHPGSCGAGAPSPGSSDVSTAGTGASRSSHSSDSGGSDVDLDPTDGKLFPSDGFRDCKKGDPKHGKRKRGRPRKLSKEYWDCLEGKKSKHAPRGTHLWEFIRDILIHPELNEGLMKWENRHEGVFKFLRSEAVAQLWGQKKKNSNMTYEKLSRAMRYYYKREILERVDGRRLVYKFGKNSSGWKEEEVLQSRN
As to conditions: protein: recombinant; tags: N-terminal GST; dsDNA, one strand shown. The method in brief:
as §1

The next test has as its target ETV1 (Homo sapiens, UniProt P50549 1-477). As to conditions: protein: recombinant; tags: N-terminal GST; dsDNA, one strand shown. The method in brief:
as §1

This is an account of results in article PMC7862700, “An all-to-all approach to the identification of sequence-specific readers for epigenetic DNA modifications on cytosine”.

ETV1, sequence (P50549 whole entry): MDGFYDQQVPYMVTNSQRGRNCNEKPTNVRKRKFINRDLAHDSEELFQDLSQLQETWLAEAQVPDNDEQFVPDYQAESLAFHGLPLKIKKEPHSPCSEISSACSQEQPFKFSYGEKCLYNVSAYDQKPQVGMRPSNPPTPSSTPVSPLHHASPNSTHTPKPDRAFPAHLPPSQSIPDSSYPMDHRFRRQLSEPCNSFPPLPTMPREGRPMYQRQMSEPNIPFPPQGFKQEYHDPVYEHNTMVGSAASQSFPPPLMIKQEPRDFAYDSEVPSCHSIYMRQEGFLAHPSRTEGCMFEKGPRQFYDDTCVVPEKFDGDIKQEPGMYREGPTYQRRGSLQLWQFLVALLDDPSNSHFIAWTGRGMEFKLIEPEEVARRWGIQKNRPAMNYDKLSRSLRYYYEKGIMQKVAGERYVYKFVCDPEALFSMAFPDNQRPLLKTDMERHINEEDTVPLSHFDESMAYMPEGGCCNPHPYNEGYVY
ETV5, sequence (P41161 whole entry): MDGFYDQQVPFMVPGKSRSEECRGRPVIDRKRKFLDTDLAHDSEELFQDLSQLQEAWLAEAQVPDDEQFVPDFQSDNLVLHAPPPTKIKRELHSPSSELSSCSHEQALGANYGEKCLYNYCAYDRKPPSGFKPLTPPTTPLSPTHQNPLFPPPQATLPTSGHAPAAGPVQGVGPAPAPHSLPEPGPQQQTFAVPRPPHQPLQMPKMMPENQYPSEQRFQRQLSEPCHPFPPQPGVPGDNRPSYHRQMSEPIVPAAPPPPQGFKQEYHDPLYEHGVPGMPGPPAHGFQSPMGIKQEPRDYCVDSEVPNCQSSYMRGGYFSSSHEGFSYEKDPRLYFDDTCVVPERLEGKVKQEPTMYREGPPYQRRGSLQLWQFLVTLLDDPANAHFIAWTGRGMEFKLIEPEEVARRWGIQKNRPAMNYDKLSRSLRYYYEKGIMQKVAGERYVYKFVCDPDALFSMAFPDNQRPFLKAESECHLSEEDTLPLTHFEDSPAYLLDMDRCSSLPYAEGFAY
SPIB, sequence (Q01892 whole entry): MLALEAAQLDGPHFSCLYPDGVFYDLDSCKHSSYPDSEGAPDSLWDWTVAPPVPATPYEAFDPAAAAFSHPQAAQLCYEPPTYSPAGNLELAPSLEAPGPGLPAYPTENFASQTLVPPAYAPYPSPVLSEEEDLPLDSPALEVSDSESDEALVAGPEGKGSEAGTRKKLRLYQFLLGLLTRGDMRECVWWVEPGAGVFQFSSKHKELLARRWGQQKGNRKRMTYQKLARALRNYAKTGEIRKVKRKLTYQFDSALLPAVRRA
ELF1, sequence (P32519 whole entry): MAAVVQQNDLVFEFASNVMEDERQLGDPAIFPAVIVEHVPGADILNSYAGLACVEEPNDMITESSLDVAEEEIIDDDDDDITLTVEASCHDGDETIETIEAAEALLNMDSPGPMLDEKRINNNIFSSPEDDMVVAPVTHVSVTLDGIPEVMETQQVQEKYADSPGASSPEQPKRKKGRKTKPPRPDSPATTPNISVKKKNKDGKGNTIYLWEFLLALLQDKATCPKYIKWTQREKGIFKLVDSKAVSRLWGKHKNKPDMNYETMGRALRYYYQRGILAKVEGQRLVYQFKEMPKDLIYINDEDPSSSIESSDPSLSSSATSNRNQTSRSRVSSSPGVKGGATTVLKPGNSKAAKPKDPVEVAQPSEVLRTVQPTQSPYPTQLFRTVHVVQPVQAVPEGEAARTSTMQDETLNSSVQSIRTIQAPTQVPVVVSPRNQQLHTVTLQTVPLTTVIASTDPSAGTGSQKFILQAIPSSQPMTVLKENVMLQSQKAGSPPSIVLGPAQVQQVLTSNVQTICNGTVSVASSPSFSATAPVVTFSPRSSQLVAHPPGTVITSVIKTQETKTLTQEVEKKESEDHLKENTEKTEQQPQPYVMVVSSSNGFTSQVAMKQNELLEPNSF
ELF4, sequence (Q99607 whole entry): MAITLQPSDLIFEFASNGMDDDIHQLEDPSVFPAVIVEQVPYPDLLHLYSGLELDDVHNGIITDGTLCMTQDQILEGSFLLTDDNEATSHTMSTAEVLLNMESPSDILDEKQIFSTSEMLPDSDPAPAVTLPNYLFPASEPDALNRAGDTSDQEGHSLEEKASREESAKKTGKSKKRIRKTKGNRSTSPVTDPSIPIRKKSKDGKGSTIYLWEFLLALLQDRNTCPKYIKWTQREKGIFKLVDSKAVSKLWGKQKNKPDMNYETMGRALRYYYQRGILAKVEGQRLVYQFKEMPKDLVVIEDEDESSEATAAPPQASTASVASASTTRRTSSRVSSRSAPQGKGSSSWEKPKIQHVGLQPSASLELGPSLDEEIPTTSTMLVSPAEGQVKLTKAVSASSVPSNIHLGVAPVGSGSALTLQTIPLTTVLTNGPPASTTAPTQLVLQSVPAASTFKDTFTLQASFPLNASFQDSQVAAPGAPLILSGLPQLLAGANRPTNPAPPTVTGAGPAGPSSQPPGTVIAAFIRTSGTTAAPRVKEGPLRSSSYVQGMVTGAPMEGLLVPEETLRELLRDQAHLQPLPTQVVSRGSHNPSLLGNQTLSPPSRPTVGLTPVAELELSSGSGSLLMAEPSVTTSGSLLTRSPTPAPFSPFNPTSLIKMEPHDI
HSF1, sequence (Q00613 whole entry): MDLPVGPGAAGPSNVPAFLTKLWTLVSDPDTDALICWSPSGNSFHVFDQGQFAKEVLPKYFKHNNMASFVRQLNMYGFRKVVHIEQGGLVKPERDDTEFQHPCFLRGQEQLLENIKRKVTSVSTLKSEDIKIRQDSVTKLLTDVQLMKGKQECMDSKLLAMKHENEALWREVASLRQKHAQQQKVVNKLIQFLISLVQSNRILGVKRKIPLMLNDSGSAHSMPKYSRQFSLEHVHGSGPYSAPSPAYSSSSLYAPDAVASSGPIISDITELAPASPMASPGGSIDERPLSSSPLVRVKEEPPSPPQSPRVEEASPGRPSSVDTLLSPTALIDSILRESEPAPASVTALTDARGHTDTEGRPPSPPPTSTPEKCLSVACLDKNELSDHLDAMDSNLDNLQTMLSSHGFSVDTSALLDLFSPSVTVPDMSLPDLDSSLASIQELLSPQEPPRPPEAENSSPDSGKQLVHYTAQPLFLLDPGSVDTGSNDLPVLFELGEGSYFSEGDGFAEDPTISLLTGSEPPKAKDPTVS

TCTGTC: the binding signal is 1.16 fold enrichment (6-mer frequency, TF over GST control) with FLI1; 1.13 fold enrichment (6-mer frequency, TF over GST control) in the test with ELK1; 1.16 fold enrichment (6-mer frequency, TF over GST control) in the test with GABPA; 1.17 fold enrichment (6-mer frequency, TF over GST control) in the test with ERG; 1.12 fold enrichment (6-mer frequency, TF over GST control) with ELF1; 1.14 fold enrichment (6-mer frequency, TF over GST control) with EHF. Besides, the binding signal was 1.1 fold enrichment (6-mer frequency, TF over GST control) in the test with SPI1; 1.05 fold enrichment (6-mer frequency, TF over GST control) with SPIB; 1.17 fold enrichment (6-mer frequency, TF over GST control) in the test with ELK3; 1.13 fold enrichment (6-mer frequency, TF over GST control) in the test with FEV; 1.18 fold enrichment (6-mer frequency, TF over GST control) in the test with ETV5; 1.07 fold enrichment (6-mer frequency, TF over GST control) with HSF1. Also, the binding signal in the test with SPIC was 1.3 fold enrichment (6-mer frequency, TF over GST control); with ELF4, 1.13 fold enrichment (6-mer frequency, TF over GST control); with ELK4, 1.27 fold enrichment (6-mer frequency, TF over GST control); with ETV2, 1.19 fold enrichment (6-mer frequency, TF over GST control); in the test with ELF3, 1.19 fold enrichment (6-mer frequency, TF over GST control); in the test with ETV1 it was 1.23 fold enrichment (6-mer frequency, TF over GST control).
